# Laboratory results reported in ChEMBL document CHEMBL4513216, “Probing the Open Global Health Chemical Diversity Library for Multistage-Active Starting Points for Next-Generation Antimalarials” (ACS Infect Dis, 2020).
# Hit rate of the full screen: of about 68,000 compounds, about 2,700 (4%) showed an effect of 50% or more. The full list was thinned out, with strong results kept by preference.
# System: Plasmodium berghei
# Assay: Screen against P. berghei liver stage (PbLuc), transformed with Luciferase, at 2uM
# Format: functional, HepG2
# Settings: tested at 2 uM
row,Structure (SMILES),INHIBITION [%]
1,O=C(c1nn(-c2ccccc2F)cc1O)N1CCCCC1,-10.64
2,CN1CCC2(CCCN(C(=O)c3cncn3C)C2)CC1,13.26
3,CC(C)C(=O)NC1CC2(CCN(CC(=O)N(C)C)CC2)c2ccccc21 (stereo unspecified),-0.91
4,CC(C)N(C(=O)CCc1cccc(F)c1)C1CCOCC1,-7.16
5,CCCc1ccc(CN2CCC3(CCC(=O)N(CCCOC)C3)CC2)o1,-26.08
6,O=C(NCc1cc(N2CCOCC2)ncn1)c1cccc(CO)n1,-15.77
7,Nc1ncnc2[nH]c(N3CCCCC3)nc12,-87.36
8,Cc1cccnc1CNC(=O)CC1C(=O)NCCN1CC(C)(C)C (stereo unspecified),-26.52
9,CC(C)(C)n1ncc2c1CCCC2NCc1ccc2c(c1)OCCO2 (stereo unspecified),-12.39
10,Cc1nnc(N2CCC(CS(N)(=O)=O)CC2)c(C#N)c1C,46.52
11,Cc1cc(C[C@@H]2COC[C@H]2NCc2ccc(C)c(C)c2)on1,53.24
12,Cc1nc(CC(=O)N2CCCCC2Cn2cccn2)cs1 (stereo unspecified),60.64
13,Cc1cc(N2CCCC(c3nncn3C3CC3)C2)ncn1 (stereo unspecified),-23.49
14,CCN(CC)C[C@H]1CN2CC[C@H]1C[C@@H]2CNC(=O)c1ccco1,31.07
15,c1cnc(N2CCC3(CN(CC4CCOC4)C3)C2)nc1 (stereo unspecified),24.54
16,Cc1nn(-c2ccccc2)c(C)c1CNC(=O)NC1CC1,28.73

row,Structure (SMILES),INHIBITION [%]
1,COc1ccc(C2CCCCCN2Cc2nnc(C)o2)cc1 (stereo unspecified),52.83
2,CCCN1C[C@@H]2CC[C@H]1CN(Cc1ccc(-n3cccn3)cc1)C2,47.25
3,CCNC(=O)C1CCN(Cc2ccc(C(=O)Nc3cnns3)cc2)C1 (stereo unspecified),29.78
4,COCCN1C[C@H]2CN(C(=O)C3CC3)CCN2C1=O,14.65
5,CCc1ccc(NC(=O)N2C[C@@H]3C[C@H](C(=O)NC)[C@H](C2)O3)cc1,-56.73
6,CCC1=NC(SCC(=O)c2ccc(C)cc2)c2cc(CC)sc2N1 (stereo unspecified),33.58
7,CS(=O)(=O)Cc1ccc(CNC(=O)N2CCC(C(N)=O)C2)cc1 (stereo unspecified),31
8,CC(C)c1nc(CNc2ccc(CCO)cc2)cs1,2.76
9,COC(=O)C1CN(CC(=O)Nc2ccccc2Cl)c2ccccc21 (stereo unspecified),57.34
10,O=C(CCc1ccc2c(c1)OCO2)N1CCCC(n2cccn2)C1 (stereo unspecified),-29.38
11,O=C(CN1C=Nc2ccccc2S1(=O)=O)NCC1CC1,66.2
12,COc1cc(NCCCSc2nnc(C)s2)ncn1,-29.43
13,COc1ccnc(NC2CCN(CC(=O)N3CCCC3)CC2)n1,72.05
14,Cc1cccc(CN2CCC3(CC2)CN(c2cnn(C)c2)C(=O)CO3)n1,-29.81
15,Cc1cccc(C2(CNC(=O)CCNS(C)(=O)=O)CCCC2)c1,3.9
